Only some compounds are listed: those with a hit (about 11% of all), similar ones and a draw of the others.
NS1 function inh: influenza NS1 inhibition; AID 2326; 0.4% of 270,000 active; Potency, µM (series often up to 46.1 µM); calls by dose curve; also: actives are rising curves; nearly all actives have a fitted effect of over 50% in size
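In this qHTS, NS1 from influenza A is expressed in budding yeast, where it slows growth. Cells are switched from glucose to 2% galactose medium (pH 6.0, -URA), treated with compound, and growth recovery is read at OD600.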
HCV inh: blocks hepatitis C virus | Huh7.5.1 HCVcc-Cre infection, luciferase reporter, 44 h | Potency, µM (series often up to 41.8 µM), hits mostly inhibitors | 3.4% of 340,000 active
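HCVcc-Cre virus at an moi near 0.5 was added right after compound to cells cultured 4 h from seeding (1,000 cells/well). Luciferase activity was determined 44 h later, 15 min after substrate addition at RT.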
Pf growth 96h: inhibits malaria parasite growth, 96 h. P. falciparum luciferase reporter growth, 96 h. Potency, µM (doses to about 28.7 µM), actives largely listed as inhibitors. 6.9% of 320,000 active. AID 504834
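Erythrocytes infected with luciferase-expressing P. falciparum were dispensed at 2% hematocrit and 0.05% parasitemia (final), then incubated with compounds 96 hours at 37 C in 5% CO2. Luminescence after detection reagent addition reported growth.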
Vaccinia Venus: inhibitors of vaccinia virus (Venus reporter) | Vaccinia virus Venus reporter expression, fluorescence | Potency, µM (top dose mostly 36.5 µM), usual class: inhibitors | 0.46% of 330,000 active; calls by dose curve; tested in A549 cells; also: nearly all actives have a fitted effect of over 30% in size
VACV mCherry inh: vaccinia inhibition (mCherry reporter); 0.63% of 310,000 active; Potency, µM (series often up to 36.5 µM), most hits filed as inhibitors; Vaccinia virus mCherry reporter infection, fluorescence; calls by dose curve; tested in A549 cells; also: nearly all actives have a fitted effect of over 35% in size
Pf growth 48h: P. falciparum growth inhibition at 48 hours (one generation). P. falciparum luciferase growth in erythrocytes, 48 h. Potency, µM (top dose mostly 28.7 µM), usual class: inhibitors. 5.9% of 310,000 active. AID 504832
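Growth was read as firefly luciferase luminescence after a 48 h, 37 C, 5% CO2 exposure of compounds to reporter-bearing P. falciparum cultures (0.1% parasitemia, 2% hematocrit final) in Albumax-supplemented RPMI 1640.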
Hits are given with their value; n = inactive; u = inconclusive; x = no result shown; [ ] = dose if it differs, or a comment. Unless noted, calls follow the shape of the dose curve; as a rule, active = well fitted inhibition curve with a large enough effect; inconclusive = small, poorly fitted or top-dose-only effect, or another doubt; inactive = no such curve, though single readings can be large or run the other way.

SMILES	NS1 function inh	HCV inh	Pf growth 96h	Vaccinia Venus	VACV mCherry inh	Pf growth 48h
N#Cc1c(-c2cccs2)cc(-c2cccs2)[nH]c1=O	n	n	n	n[7.34 µM]	n[7.34 µM]	n
CCCc1nc2sc3ccccc3c(=O)c2c(=O)n1Cc1ccc(OC)cc1	n	u	10.4µM	n[7.34 µM]	n[7.34 µM]	u
Cc1ncsc1CCC(=O)N1CCCC(Nc2ccc(F)c(F)c2)C1 (stereo not given)	n	n	11.7µM	n	n	n
CCOC(=O)C1=C(COC(=O)c2ccc(Br)o2)NC(=O)NC1C (stereo not given)	n	n	n	n	n	n
Cc1ccc(C)c(NC(=O)CN(C)C(=O)c2cccc(S(=O)(=O)N(C)C)c2)c1	x	n	n	n	n	u
c1ccc(CCc2nc3ccccc3[nH]2)cc1	n	n	5.86µM	n	n	n
Cc1cc(C)c(NC(=O)CSc2nnc(CNC(=O)c3ccco3)o2)c(C)c1	n	n	9.3µM	n	n	n
CN(Cc1ccc(Cl)cc1)C(=O)CNC(=O)C12CC3CC(CC(C3)C1)C2	x	n	10µM	n	n	9.3µM
CC/C(=N\NC(=O)C1CC1)c1cccc(Cl)c1	n	n	n	x	x	n
CCN(CC)S(=O)(=O)c1ccc(NC(=O)c2ccccc2N(C)S(C)(=O)=O)cc1	n	n	n	x	x	x
Cc1n[nH]c(=O)c2c(NC(=O)CSc3nnc(C4CC4)n3C)oc(C)c12	x	n	n	n	n	u
Cc1ccccc1NC(=O)C(=Cc1ccc(C(=O)O)cc1)C(=O)Nc1ccccc1C	n	u	u	u	u	3.7µM
Cc1cccnc1NC(=O)c1ccc(OCc2c(C)noc2C)cc1	n	n	n	x	x	n
NC(=O)COC(=O)[C@H](Cc1ccccc1)NS(=O)(=O)c1ccc2c(c1)OCCO2	x	n	n	n	n	n
Cc1noc(C)c1COc1ccccc1C(=O)NC1CCC(C)CC1 (stereo not given)	n	n	4.1µM	x	x	u
C=CCOc1ccccc1CN1CCC(C(=O)Nc2cccc(-c3ccn[nH]3)c2)CC1	n	u	u	x	x	u
CC(NCC(=O)Nc1ccccc1C(=O)NC1CC1)c1ccc(Cl)cc1 (stereo not given)	x	x	x	n	n	x
CC(=O)c1c(C)[nH]c(C(=O)Nc2ccc(C)c(C)c2)c1C	n	u	n	x	x	x
O=C(Nc1ccc(N2CCOCC2)cc1)c1cc(F)c(F)cc1Cl	n	n	n	n	n	n
CC(C)SC1=NC(C)(C)C=C(/C=C/c2c(Cl)cccc2Cl)N1	n	n	3.3µM	n	x	x
CCOc1ccccc1NC(=O)CSc1nnnn1-c1ccc(C(=O)OC)cc1	n	n	4.15µM	n	n	n
COc1cc(SC)ccc1C(=O)Nc1ccc2c(c1)CCC2	n	10µM	n	n	n	n
CC(C)CCC(CC(C)O)c1n[nH]c(=S)n1-c1ccccc1 (stereo not given)	n	n	2.3µM	n	n	n
Cc1ccc(C(=O)OCC(=O)N2c3ccccc3NC(=O)C2(C)C)cc1S(=O)(=O)N1CCCCC1	x	u	x	n	n	x
O=C(C1=C[C@@H](c2csc3ccccc23)C[C@@H](OCc2ccc(CO)cc2)O1)N1CCN(Cc2ccc3c(c2)OCO3)CC1	n	n[8.37 µM]	5.2µM	n	u	u
SMILES	NS1 function inh	HCV inh	Pf growth 96h	Vaccinia Venus	VACV mCherry inh	Pf growth 48h
CCOC(=O)c1c(CS(=O)(=O)c2ccccc2)n(C)c2cc(Br)c(O)c(CN(C)C)c12	n	u	n	n	n	9.28µM
Cc1ccc(/C=C2\SC(=S)N(CCC(=O)N3CCCCC3)C2=O)cc1	n	n	n	n	n	n
CCCN(C(=O)COC(=O)CCOc1ccccc1)c1c(N)n(Cc2ccccc2)c(=O)[nH]c1=O	x	n	u	x	x	n
CCOc1ccccc1C(=O)NCC(=O)NC(C)c1ccc(-n2ccnc2)cc1 (stereo not given)	x	u	u	n	n	u
COc1cc(OC)c(OC)cc1CN1CCN(Cc2ccc(C(F)(F)F)cc2)CC1	n	11.2µM	n	x	x	u
Cc1ccc2oc(C(Cl)(Cl)Cl)cc(=O)c2c1	n	u	1.9µM	u	11µM	3.3µM
COc1ccc(-c2cc(=O)oc3c(C)c(OC(C)C(=O)Nc4ccc(CN5CCOCC5)cc4)ccc23)cc1 (stereo not given)	n	13µM	3.7µM	x	x	7.4µM
CC(C)CCNC(=O)c1c[nH]c2ccc(S(=O)(=O)Nc3cccc(C(F)(F)F)c3)cc2c1=O	x	x	x	n	n	x
CCOc1ccc(N2C(=O)/C(=C/c3ccco3)C(=O)NC2=S)cc1	n	n	u	x	x	n
Cc1ccc(NC(=O)c2cccs2)cc1NC(=O)c1ccc(F)cc1	n	u	10µM	n	n	n
